PubChem BioAssay (EPA / NIEHS)
Records with an inconclusive call do not appear. Activity calls are given as the source filed them. How the source made its calls, unless noted: active means hit-call score of the fitted dose curve at least 0.9, where 1 is the maximum; inactive means score below 0.9.

What was measured:
[1] = ATG_PBREM_CIS: Attagene CIS-FACTORIAL HepG2 Assay for human Phenobarbital-responsive Enhancer Module (PBREM) (AID 2282955); conditions: HepG2 PBREM cis-reporter, Attagene multiplexed transcription; actives raise or lower the signal
Method in brief: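 After a 24 h incubation with test chemical, transfected HepG2 cells yield total RNA; reporter-specific RT-PCR products are fluorescently labelled, HpaI-digested and resolved by capillary electrophoresis against ROX size standards.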

[2] = molecular target: Paired box protein Pax-6 (Homo sapiens) (UniProt P26367); assay: ATG_Pax6_CIS: Attagene CIS-FACTORIAL HepG2 Assay for human Paired Box 6 (PAX6) (AID 2282956); conditions: HepG2 CIS-FACTORIAL PAX6 reporter transcription, RNA readout; actives raise or lower the signal
Paired box protein Pax-6 (Homo sapiens), sequence (P26367 whole entry, looked up): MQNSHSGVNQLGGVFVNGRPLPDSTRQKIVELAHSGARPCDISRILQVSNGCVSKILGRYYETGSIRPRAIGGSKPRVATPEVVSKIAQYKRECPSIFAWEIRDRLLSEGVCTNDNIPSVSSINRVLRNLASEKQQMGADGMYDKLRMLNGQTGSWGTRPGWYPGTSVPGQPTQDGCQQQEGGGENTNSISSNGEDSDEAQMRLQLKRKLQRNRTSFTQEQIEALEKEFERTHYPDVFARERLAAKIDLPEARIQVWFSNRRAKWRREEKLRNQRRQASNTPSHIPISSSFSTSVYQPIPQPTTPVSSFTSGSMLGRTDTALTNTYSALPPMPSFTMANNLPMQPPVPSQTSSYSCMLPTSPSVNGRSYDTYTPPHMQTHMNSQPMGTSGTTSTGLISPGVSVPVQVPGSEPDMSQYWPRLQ
Method in brief: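 Transient MRTU transfection of HepG2 → compound exposure 24 h → TriZol RNA, oligo(dT) RT → PCR, 6-FAM primer extension, HpaI cut → capillary electrophoresis; activity fitted both directions against DMSO.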

[3] = ATG_PXRE_CIS: Attagene CIS-FACTORIAL HepG2 Assay for human Pregnane X Receptor Element (PXRE) (AID 2282957); conditions: HepG2 Attagene CIS-FACTORIAL PXRE reporter, mRNA; actives raise or lower the signal
Method in brief: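 Multiplexed cis-reporter assay in transiently transfected human HepG2 cells; 24 h chemical exposure. Reporter transcripts quantified by RT-PCR with fluorescent labeling and capillary electrophoresis.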

[4] = ATG_PPRE_CIS: Attagene CIS-FACTORIAL HepG2 Assay for human Peroxisome Proliferator-activated Response Element (PPRE) (AID 2282958); conditions: HepG2 PPRE cis-element reporter, Attagene transcription factor profiling; actives raise or lower the signal
Method in brief: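 Multiplexed reporter transcription units under cis-regulatory promoters were transfected into HepG2 cells to capture endogenous factor activity. A 24 h incubation preceded RNA isolation and fluorescent RT-PCR fragment analysis.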

[5] = ATG_RORE_CIS: Attagene CIS-FACTORIAL HepG2 Assay for human RAR-related Orphan Receptor Element (RORE) (AID 2282959); conditions: HepG2 Attagene cis-factorial RORE reporter, mRNA; actives raise or lower the signal
Method in brief: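 Fluorescence intensity of reporter-specific cDNA fragments, separated by capillary electrophoresis, gives the signal. Source: HepG2 liver cells transiently transfected with cis-element reporters and exposed 24 h; DMSO-normalized bidirectional fit.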

[6] = ATG_Sox_CIS: Attagene CIS-FACTORIAL HepG2 Assay for human SRY-box transcription factor (SOX) (AID 2282960); conditions: HepG2 Attagene cis-factorial SOX reporter, mRNA; actives raise or lower the signal
Method in brief: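 After 24 h of chemical treatment, transfected HepG2 reporter cells are lysed for total RNA. Transcript levels come from RT-PCR with labelled primer extension and capillary electrophoresis, analysed bidirectionally versus DMSO.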

[7] = molecular target: Transcription factor Sp1 (Homo sapiens) (UniProt P08047); assay: ATG_Sp1_CIS: Attagene CIS-FACTORIAL HepG2 Assay for human Specificity Protein 1 (Sp1) (AID 2282961); conditions: HepG2 Sp1 cis-reporter transcription, actives raise or lower the signal
Transcription factor Sp1 (Homo sapiens), sequence (P08047 whole entry, looked up): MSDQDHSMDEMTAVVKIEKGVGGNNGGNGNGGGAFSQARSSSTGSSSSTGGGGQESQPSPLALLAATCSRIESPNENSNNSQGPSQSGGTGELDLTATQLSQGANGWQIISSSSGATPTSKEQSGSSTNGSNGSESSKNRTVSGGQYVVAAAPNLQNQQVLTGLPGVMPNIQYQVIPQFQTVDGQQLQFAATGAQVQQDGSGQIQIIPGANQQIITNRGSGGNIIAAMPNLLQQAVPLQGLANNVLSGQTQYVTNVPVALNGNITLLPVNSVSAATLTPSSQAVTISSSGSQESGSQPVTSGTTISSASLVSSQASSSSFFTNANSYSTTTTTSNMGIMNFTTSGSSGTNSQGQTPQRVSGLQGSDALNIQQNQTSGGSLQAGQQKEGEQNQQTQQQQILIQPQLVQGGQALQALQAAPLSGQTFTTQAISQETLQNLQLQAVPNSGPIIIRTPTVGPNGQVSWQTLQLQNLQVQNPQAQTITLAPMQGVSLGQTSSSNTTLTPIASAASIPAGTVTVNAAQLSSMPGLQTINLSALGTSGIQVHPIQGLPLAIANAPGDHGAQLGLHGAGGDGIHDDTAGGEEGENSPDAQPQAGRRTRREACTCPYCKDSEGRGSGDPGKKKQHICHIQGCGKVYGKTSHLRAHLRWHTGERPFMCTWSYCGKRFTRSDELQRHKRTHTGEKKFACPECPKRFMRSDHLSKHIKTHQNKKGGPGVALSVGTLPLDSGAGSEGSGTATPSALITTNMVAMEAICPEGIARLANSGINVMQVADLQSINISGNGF
Method in brief: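 Sp1-driven reporter mRNA, read as capillary electrophoresis fluorescence after RT-PCR, in transiently transfected HepG2 cells dosed for 24 h; signal change in either direction relative to DMSO.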

[8] = ATG_SREBP_CIS: Attagene CIS-FACTORIAL HepG2 Assay for human Sterol Regulatory Element Binding (SREBP) (AID 2282962); conditions: HepG2 Attagene cis-factorial SREBP reporter, mRNA; actives raise or lower the signal
Method in brief: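 Transfected HepG2 (cis-regulated reporter library, endogenous TFs) → compound 24 h → total RNA → oligo(dT) RT → reporter-specific PCR → FAM primer extension, HpaI cut → CE fluorescence. Fit bidirectional vs DMSO.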

[9] = molecular target: Signal transducer and activator of transcription 3 (Homo sapiens) (UniProt P40763); assay: ATG_STAT3_CIS: Attagene CIS-FACTORIAL HepG2 Assay for human Signal Transducer and Activator of Transcription 3 (STAT3) (AID 2282963); conditions: HepG2, Attagene cis-factorial STAT3 reporter transcription; actives raise or lower the signal
Signal transducer and activator of transcription 3 (Homo sapiens), sequence (P40763 whole entry, looked up): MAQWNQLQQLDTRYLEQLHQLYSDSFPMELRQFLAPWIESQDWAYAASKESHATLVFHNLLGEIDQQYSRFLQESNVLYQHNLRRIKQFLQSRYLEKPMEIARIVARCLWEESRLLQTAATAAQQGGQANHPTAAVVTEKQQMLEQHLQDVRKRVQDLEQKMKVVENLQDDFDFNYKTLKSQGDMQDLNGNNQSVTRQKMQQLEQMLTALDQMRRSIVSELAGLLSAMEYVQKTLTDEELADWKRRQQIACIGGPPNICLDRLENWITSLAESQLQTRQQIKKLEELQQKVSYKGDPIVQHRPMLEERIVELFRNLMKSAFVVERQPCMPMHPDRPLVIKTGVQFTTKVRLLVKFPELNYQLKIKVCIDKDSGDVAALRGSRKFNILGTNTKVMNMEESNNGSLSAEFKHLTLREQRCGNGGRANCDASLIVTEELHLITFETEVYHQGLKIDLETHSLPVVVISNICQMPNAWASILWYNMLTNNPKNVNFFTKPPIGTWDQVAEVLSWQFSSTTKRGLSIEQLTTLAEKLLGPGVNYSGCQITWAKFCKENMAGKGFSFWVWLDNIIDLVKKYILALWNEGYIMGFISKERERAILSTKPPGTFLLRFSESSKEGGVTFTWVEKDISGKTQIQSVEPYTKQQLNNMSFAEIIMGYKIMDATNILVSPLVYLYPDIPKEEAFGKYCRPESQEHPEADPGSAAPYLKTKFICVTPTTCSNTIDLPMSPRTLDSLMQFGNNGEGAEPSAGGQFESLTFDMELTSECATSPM
Method in brief: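 Values derive from bidirectional fits relative to DMSO of reporter mRNA levels, measured by RT-PCR with capillary electrophoresis, in HepG2 cells carrying transiently transfected cis-regulated reporter units and exposed 24 h.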

[10] = ATG_TA_CIS: Attagene CIS-FACTORIAL HepG2 Assay for human TA Basal Promoter (AID 2282964); conditions: HepG2 Attagene CIS-factorial TA basal promoter reporter; actives raise or lower the signal
Method in brief: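 HepG2 cells transiently transfected with multiple reporter units under cis promoter elements, reporting endogenous transcription factor activity; this endpoint tracks the TA basal promoter as background control. Reporter mRNA after 24 h dosing measured by RT-PCR/capillary electrophoresis; bidirectional fits versus DMSO.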

[11] = ATG_TCF_b_cat_CIS: Attagene CIS-FACTORIAL HepG2 Assay for human T-Cell-Factor with beta-catenin (TCF/b-cat) (AID 2282965); conditions: HepG2 TCF/beta-catenin cis-reporter transcription, actives raise or lower the signal
Method in brief: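 HepG2, transient MRTU transfection, cis-element-driven reporters (endogenous TFs). 24 h compound exposure. Readout: reporter mRNA by RT-PCR + 6-FAM primer extension, HpaI digest, capillary electrophoresis. Gain/loss fit vs DMSO baseline.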

[12] = ATG_TAL_CIS: Attagene CIS-FACTORIAL HepG2 Assay for human TAL Basal Promoter (AID 2282966); conditions: HepG2 Attagene cis-factorial TAL promoter reporter; actives raise or lower the signal;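 further: background control endpoint measuring basal TAL promoter reporter mRNA not a specific factor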
Method in brief: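 Steps: transfect HepG2 with multiple reporter transcription units; dose 24 h; isolate RNA, reverse-transcribe, PCR-amplify, label with 6-FAM, digest with HpaI; resolve by capillary electrophoresis. Bidirectional fitting against DMSO baseline.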

[13] = ATG_TGFb_CIS: Attagene CIS-FACTORIAL HepG2 Assay for human Transforming Growth Factor (TGF) (AID 2282967); conditions: HepG2 Attagene CIS TGFb reporter, mRNA transcription; actives raise or lower the signal
Method in brief: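 HepG2 cells transiently transfected with cis-promoter-driven multiple reporter units measure endogenous TF activity; reporter mRNA quantified at 24 h by RT-PCR, FAM labeling, HpaI digestion and capillary electrophoresis. Bidirectional fit vs DMSO.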

[14] = ATG_VDRE_CIS: Attagene CIS-FACTORIAL HepG2 Assay for human Vitamin D Receptor Element (VDRE) (AID 2282968); conditions: HepG2 VDRE cis-reporter transcription, actives raise or lower the signal
Method in brief: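 Cell-based multiplexed reporter format in human liver HepG2 cells, 24 h post-dose. Fluorescence from capillary electrophoresis of reporter cDNA gives the signal, with DMSO as negative control and baseline.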

[15] = molecular target: Estrogen receptor (Homo sapiens) (UniProt P03372); assay: ATG_ERa_TRANS: Attagene TRANS-FACTORIAL HepG2 Assay for human Estrogen Receptor alpha (ERa) (AID 2282970; active means hit-call score of the fitted dose curve at least 0.9, where 1 is the maximum); conditions: HepG2 Attagene TRANS ERa GAL4 reporter, mRNA
Estrogen receptor (Homo sapiens), sequence (P03372 whole entry, looked up, the tested form may be a part): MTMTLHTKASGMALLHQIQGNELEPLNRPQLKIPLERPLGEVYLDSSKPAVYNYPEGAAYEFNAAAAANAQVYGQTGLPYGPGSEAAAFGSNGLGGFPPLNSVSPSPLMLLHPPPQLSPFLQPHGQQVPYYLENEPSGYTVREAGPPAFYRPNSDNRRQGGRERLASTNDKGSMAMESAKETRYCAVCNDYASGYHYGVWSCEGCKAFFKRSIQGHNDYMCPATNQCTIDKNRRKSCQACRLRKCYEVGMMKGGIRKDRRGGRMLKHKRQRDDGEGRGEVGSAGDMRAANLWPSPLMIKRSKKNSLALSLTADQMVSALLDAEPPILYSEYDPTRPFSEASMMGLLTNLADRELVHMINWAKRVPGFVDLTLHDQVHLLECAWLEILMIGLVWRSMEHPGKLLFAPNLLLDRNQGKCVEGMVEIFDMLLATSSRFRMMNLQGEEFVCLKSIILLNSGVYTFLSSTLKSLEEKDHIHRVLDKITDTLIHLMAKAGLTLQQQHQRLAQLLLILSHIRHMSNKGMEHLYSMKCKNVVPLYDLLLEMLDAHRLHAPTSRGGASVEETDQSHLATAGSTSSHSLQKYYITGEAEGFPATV
Method in brief: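 Multiplexed cell-based reporter format in HepG2: chimeric ERa-Gal4 protein drives GAL4-UAS reporter transcription. Fluorescent reporter mRNA quantified by capillary electrophoresis 24 hours after dosing; endpoint fitted as signal gain against DMSO.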

[16] = molecular target: X-box-binding protein 1 (Homo sapiens) (UniProt P17861); assay: ATG_Xbp1_CIS: Attagene CIS-FACTORIAL HepG2 Assay for human X-box Binding Protein 1 (XBP1) (AID 2282972); conditions: HepG2 XBP1 cis-element reporter, Attagene multiplex; actives raise or lower the signal
X-box-binding protein 1 (Homo sapiens), sequence (P17861 whole entry, looked up): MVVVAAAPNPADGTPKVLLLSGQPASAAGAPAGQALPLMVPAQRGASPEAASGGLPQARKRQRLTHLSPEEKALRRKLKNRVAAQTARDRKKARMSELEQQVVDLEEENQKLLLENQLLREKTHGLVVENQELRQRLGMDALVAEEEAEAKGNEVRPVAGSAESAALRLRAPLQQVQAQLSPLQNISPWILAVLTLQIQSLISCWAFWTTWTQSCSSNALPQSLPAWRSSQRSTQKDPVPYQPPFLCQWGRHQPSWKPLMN
Method in brief: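 HepG2, transient MRTU transfection (cis-promoter driven), 24 h compound exposure. Total RNA → oligo(dT) RT → PCR → 6-FAM labeling → HpaI cut → CE. Bidirectional fit vs DMSO.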

[17] = ATG_GAL4_TRANS: Attagene TRANS-FACTORIAL HepG2 Assay for GAL4 (Internal Marker) (AID 2282976; active means hit-call score of the fitted dose curve at least 0.9, where 1 is the maximum); conditions: HepG2 Attagene TRANS GAL4 internal marker reporter
Method in brief: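 Liver HepG2 line bearing multiplexed GAL4-UAS reporter constructs; 24 h chemical treatment. Transcripts were quantified as fluorescent fragments on capillary electrophoresis after RT-PCR and HpaI cut, with activity fitted upward from DMSO.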

[18] = molecular target: Steroid hormone receptor ERR1 (Homo sapiens) (UniProt P11474); assay: ATG_ERRa_TRANS: Attagene TRANS-FACTORIAL HepG2 Assay for human Estrogen-Related Receptor alpha (ERRa) (AID 2282971; active means hit-call score of the fitted dose curve at least 0.9, where 1 is the maximum); conditions: HepG2 Attagene TRANS reporter, ERRa transactivation
Steroid hormone receptor ERR1 (Homo sapiens), sequence (P11474 whole entry, looked up, the tested form may be a part): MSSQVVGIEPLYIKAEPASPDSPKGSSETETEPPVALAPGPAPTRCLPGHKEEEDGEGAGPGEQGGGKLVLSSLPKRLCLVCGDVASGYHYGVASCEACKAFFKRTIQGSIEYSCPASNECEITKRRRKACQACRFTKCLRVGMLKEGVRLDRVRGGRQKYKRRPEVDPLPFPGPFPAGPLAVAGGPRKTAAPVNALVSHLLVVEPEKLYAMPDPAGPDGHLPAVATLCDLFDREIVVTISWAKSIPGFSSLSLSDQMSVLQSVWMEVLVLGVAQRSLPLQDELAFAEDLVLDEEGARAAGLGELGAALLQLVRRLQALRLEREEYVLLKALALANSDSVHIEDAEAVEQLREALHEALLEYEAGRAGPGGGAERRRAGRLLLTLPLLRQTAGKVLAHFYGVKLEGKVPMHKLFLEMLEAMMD
Method in brief: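 Signal gain relative to DMSO for an ERRa-Gal4 chimeric receptor, read as reporter mRNA by RT-PCR/capillary electrophoresis. Human HepG2 liver cells, transient multiplex reporter transfection, 24 h chemical exposure.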

[19] = molecular target: Nuclear receptor subfamily 1 group I member 3 (Homo sapiens) (UniProt Q14994); assay: ATG_CAR_TRANS: Attagene TRANS-FACTORIAL HepG2 Assay for human Constitutive Androstane Receptor (CAR) (AID 2282969; active means hit-call score of the fitted dose curve at least 0.9, where 1 is the maximum;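 further: activators raise reporter mRNA above DMSO so AC50 marks induction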); conditions: HepG2 Attagene TRANS-FACTORIAL CAR reporter
Nuclear receptor subfamily 1 group I member 3 (Homo sapiens), sequence (Q14994 whole entry, looked up, the tested form may be a part): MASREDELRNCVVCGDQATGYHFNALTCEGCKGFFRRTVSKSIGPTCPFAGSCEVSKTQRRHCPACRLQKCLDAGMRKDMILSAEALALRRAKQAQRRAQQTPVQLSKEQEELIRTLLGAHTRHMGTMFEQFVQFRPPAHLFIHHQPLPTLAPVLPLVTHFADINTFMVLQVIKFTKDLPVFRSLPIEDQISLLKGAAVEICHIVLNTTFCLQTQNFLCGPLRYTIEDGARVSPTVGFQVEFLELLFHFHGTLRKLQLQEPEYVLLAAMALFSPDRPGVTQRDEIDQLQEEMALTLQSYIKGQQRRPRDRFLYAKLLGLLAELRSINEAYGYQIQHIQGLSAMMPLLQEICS
Method in brief: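 HepG2 cells transiently transfected with GAL4-UAS reporter units; TRANS format reads activity of exogenous chimeric NR-Gal4 protein. After 24 h dosing, reporter mRNA quantified by RT-PCR, 6-FAM labelling and capillary electrophoresis; gain of signal fitted against DMSO.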

[20] = ATG_M_19_TRANS: Attagene TRANS-FACTORIAL HepG2 Assay for M19 Transcription Factor (Internal Marker) (AID 2282974; active means hit-call score of the fitted dose curve at least 0.9, where 1 is the maximum); conditions: HepG2 Attagene TRANS-FACTORIAL M19 internal marker reporter
Method in brief: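 Measured here: internal-marker reporter transcript from HepG2 cells transfected with MRTUs, harvested at 24 h. cDNA PCR products were 6-FAM labelled by primer extension, cut with HpaI for 2 h at 37 C, and resolved by CE.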

Measured: AC50

Cc1ccc([N+](=O)[O-])cc1N
active: [3] 45.4 µM
not listed: [18] | [19] | [20]
inactive: all other assays above

CCCCCCOC(=O)CCCCC(=O)OCCCCCC
active: [3] 19.8 µM
not listed: [19] | [20]
inactive: all other assays above

O=C(O)C(F)(F)C(F)(F)C(F)(F)C(F)(F)C(=O)O
not listed: [18] | [19] | [20]
inactive: all other assays above

CC1=NN(c2ccc(S(=O)(=O)O)cc2)C(=O)C1N=Nc1ccccc1 (configuration not stated)
active: [3] 100 µM
not listed: [15] | [17] | [18] | [19] | [20]
inactive: all other assays above

CC1=CC(C)C(C=O)CC1 (configuration not stated)
active: [3] 27.7 µM
not listed: [17] | [20]
inactive: all other assays above

CCCC(C)C(=O)OCC (configuration not stated)
not listed: [11] | [18] | [19] | [20]
inactive: all other assays above

COC(=O)c1ccc(C(=O)OC)c(C(=O)OC)c1
not listed: [11] | [14] | [17] | [19]
inactive: all other assays above

CCCCCCCOC(=O)c1ccc(O)cc1
active: [6] 33.4 µM | [7] 33.4 µM | [16] 45.1 µM
not listed: [4] | [14] | [15] | [18] | [20]
inactive: all other assays above
